For eight molecules, outcome and AC50 results are on record in PubChem BioAssay (EPA / NIEHS).

Records with an inconclusive call do not appear. Active and inactive are the calls of the source. How the source made its calls, unless noted: active means hit-call score of the fitted dose curve at least 0.9, where 1 is the maximum; inactive means score below 0.9.

Experiment [1] concerns the target Hepatocyte nuclear factor 4-alpha (Homo sapiens) (UniProt P41235). Description: ATG_HNF4a_TRANS: Attagene TRANS-FACTORIAL HepG2 Assay for human Hepatocyte Nuclear Factor 4 alpha (HNF4a) (AID 2282982; active means hit-call score of the fitted dose curve at least 0.9, where 1 is the maximum). The settings on record: HepG2 HNF4a transactivation reporter, mRNA readout. Summed up: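 Transfected HepG2 reporter cells are dosed for 24 h; reporter RNA is reverse-transcribed, amplified, fluorescently labelled and HpaI-digested before CE sizing. Positive-direction fit against DMSO.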

The nature of experiment [2]: ATG_M_06_TRANS: Attagene TRANS-FACTORIAL HepG2 Assay for M06 Transcription Factor (Internal Marker) (AID 2282983; active means hit-call score of the fitted dose curve at least 0.9, where 1 is the maximum). The settings on record: HepG2 Attagene TRANS M06 internal marker reporter. The procedure, abridged: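 After a 24 h chemical treatment of transfected HepG2, RNA underwent DNase I treatment, reverse transcription and reporter-specific PCR; labelled, HpaI-digested products were sized by capillary electrophoresis. Signal increase relative to DMSO defined activity.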

Experiment [3] in a line: ATG_M_32_TRANS: Attagene TRANS-FACTORIAL HepG2 Assay for M32 Transcription Factor (Internal Marker) (AID 2282984; active means hit-call score of the fitted dose curve at least 0.9, where 1 is the maximum;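 further: transcript level of a background control reporter unit measured by RT-PCR and capillary electrophoresis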). The settings on record: HepG2 Attagene TRANS M32 internal marker reporter. The procedure, abridged:
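Using transiently transfected HepG2 cells exposed to test chemicals for 24 h, reporter transcripts are converted to labelled cDNA fragments and quantified by capillary electrophoresis. DMSO defines the activity baseline.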

Experiment [4] has as its target Nuclear receptor subfamily 4 group A member 2 (Homo sapiens) (UniProt P43354). The experiment is described as follows: ATG_NURR1_TRANS: Attagene TRANS-FACTORIAL HepG2 Assay for human Nuclear Receptor Related Protein 1 (NURR1) (AID 2282985; active means hit-call score of the fitted dose curve at least 0.9, where 1 is the maximum). Conditions: HepG2 Attagene TRANS reporter, mRNA readout. The procedure, abridged: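 Cells: HepG2, transiently transfected. Exposure: 24 h. Detection: fluorescence of labelled RT-PCR products separated by capillary electrophoresis; upward fit versus DMSO.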

For experiment [5], the target named is Transcriptional activator Myb (Homo sapiens) (UniProt P10242). The experiment is described as follows: ATG_Myb_CIS: Attagene CIS-FACTORIAL HepG2 Assay for human Myeloblastosis (Myb) Proto-Oncogene Transcription Factor (AID 2282986). The settings on record: HepG2 Attagene CIS-FACTORIAL Myb reporter transcription; actives raise or lower the signal. Summed up:
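Multiplexed cis-reporter system in HepG2: transient transfection, 24 h treatment, mRNA readout by RT-PCR and capillary electrophoresis. Both increases and decreases are scored versus DMSO negative control.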

Experiment [6] deals with Nuclear respiratory factor 1 (Homo sapiens) (UniProt Q16656). Description: ATG_NRF1_CIS: Attagene CIS-FACTORIAL HepG2 Assay for human Nuclear Respiratory Factor 1 (NRF1) Orphan Gene (AID 2282987). Conditions: HepG2 NRF1 cis-element reporter, Attagene multiplex; actives raise or lower the signal. The procedure, abridged:
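Endogenous factor activity was captured via cis-element-driven reporter transcripts in HepG2 cells. Following 24 h chemical treatment, transcripts were quantified by RT-PCR and capillary electrophoresis.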

A short description of experiment [7]: ATG_NFI_CIS: Attagene CIS-FACTORIAL HepG2 Assay for human Nuclear Factor I (NFI) (AID 2282989). Conditions: HepG2 cis-regulatory reporter, NFI response element transcription; actives raise or lower the signal. Summed up:
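Transfected HepG2 liver cells, exposed 24 h, supplied total RNA for oligo(dT) reverse transcription and reporter-specific PCR. Labelled, HpaI-cut fragments were sized by capillary electrophoresis; DMSO set the baseline for bidirectional fitting.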

Experiment [8] has as its target Myc proto-oncogene protein (Homo sapiens) (UniProt P01106). Description: ATG_Myc_CIS: Attagene CIS-FACTORIAL HepG2 Assay for human Myelocytomatosis (Myc) Proto-Oncogene Transcription Factor (AID 2282990). The settings on record: HepG2, Attagene cis-reporter transcription factor activity; actives raise or lower the signal. Summed up: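 HepG2, transient MRTU transfection (cis promoters, endogenous TFs); 24 h dosing; TriZol RNA → oligo(dT) RT → PCR → 6-FAM primer extension → HpaI cut → CE. Bidirectional fit vs DMSO.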

The nature of experiment [9]: ATG_NF_kB_CIS: Attagene CIS-FACTORIAL HepG2 Assay for human Nuclear Factor Kappa B (NF-kB) (AID 2282991). Conditions: HepG2 Attagene cis-factorial NF-kB reporter mRNA; actives raise or lower the signal. The procedure, abridged: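 After 24 h compound incubation, transfected HepG2 cells yield total RNA; reporter cDNA is PCR-amplified, end-labelled with 6-FAM, HpaI-digested and analysed on a genetic analyser. Endogenous factor activity, DMSO-referenced bidirectional fit.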

The nature of experiment [10]: ATG_NRF2_ARE_CIS: Attagene CIS-FACTORIAL HepG2 Assay for human Nuclear Factor Erythroid 2 Related Factor 2 (NFR2) response to Antioxidant Response Elements (ARE) (AID 2282992).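 On AC50: reporter mRNA level measured by RT-PCR and capillary electrophoresis fluorescence.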 Conditions: HepG2 Attagene ARE/NRF2 reporter, transcription factor activity; actives raise or lower the signal. The procedure, abridged: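 Cis-factorial assay: transfected HepG2 reporter library, 24 h dosing, mRNA readout via RT-PCR/CE; DMSO-referenced bidirectional analysis.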

In experiment [11] the target is Cellular tumor antigen p53 (Homo sapiens) (UniProt P04637). Description: ATG_p53_CIS: Attagene CIS-FACTORIAL HepG2 Assay for human p53 Transcription Factor (AID 2282994). Conditions: HepG2 p53 cis-element reporter, Attagene mRNA; actives raise or lower the signal. The procedure, abridged:
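Using HepG2 hepatoma cells carrying cis-acting multiplexed reporters, mRNA induction is detected after a 24 h exposure. Gain- and loss-of-signal responses are fitted relative to DMSO-treated cells.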

Experiment [12] deals with Bile acid receptor (Homo sapiens) (UniProt Q96RI1). Description: ATG_FXR_TRANS: Attagene TRANS-FACTORIAL HepG2 Assay for Farnesoid X Receptor (FXR) (AID 2282979; active means hit-call score of the fitted dose curve at least 0.9, where 1 is the maximum;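 further: hits raise reporter mRNA above DMSO so AC50 marks FXR activation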). The settings on record: HepG2 Attagene TRANS FXR-GAL4 reporter transcription. The procedure, abridged: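 Read-out: fluorescent reporter transcripts quantified by capillary electrophoresis after RT-PCR of total RNA. Source cells were HepG2 transiently carrying chimeric NR-GAL4 plus GAL4-UAS reporter units, dosed 24 h. Activity fitted upward relative to DMSO baseline.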
Chain of Bile acid receptor (Homo sapiens) (Q96RI1 whole entry, looked up, the tested form may be a part): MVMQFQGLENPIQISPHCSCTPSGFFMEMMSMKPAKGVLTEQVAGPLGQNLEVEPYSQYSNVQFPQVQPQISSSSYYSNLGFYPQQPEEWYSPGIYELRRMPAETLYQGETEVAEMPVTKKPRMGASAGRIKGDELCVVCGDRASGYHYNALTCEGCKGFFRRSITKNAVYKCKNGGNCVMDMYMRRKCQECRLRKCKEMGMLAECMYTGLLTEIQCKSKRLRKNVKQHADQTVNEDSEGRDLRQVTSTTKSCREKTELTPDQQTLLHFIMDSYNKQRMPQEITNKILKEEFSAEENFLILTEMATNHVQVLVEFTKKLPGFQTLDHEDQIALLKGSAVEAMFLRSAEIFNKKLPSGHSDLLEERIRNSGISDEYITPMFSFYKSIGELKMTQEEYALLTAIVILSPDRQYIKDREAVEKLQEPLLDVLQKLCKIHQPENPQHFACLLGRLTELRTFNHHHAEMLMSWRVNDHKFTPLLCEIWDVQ

Experiment [13] in a line: ATG_Oct_MLP_CIS: Attagene CIS-FACTORIAL HepG2 Assay for human Octamer-Binding Transcription Factor (Oct) (AID 2282993). The settings on record: HepG2 Attagene cis-factorial Oct reporter, mRNA; actives raise or lower the signal. The procedure, abridged:
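Using HepG2 cells bearing transfected cis-reporter constructs, mRNA induction was read after 24 h by fluorescent RT-PCR and capillary electrophoresis, with DMSO defining baseline for gain- or loss-of-signal fits.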

The target of experiment [14] is Glucocorticoid receptor (Homo sapiens) (UniProt P04150). The experiment is described as follows: ATG_GR_TRANS: Attagene TRANS-FACTORIAL HepG2 Assay for human Glucocorticoid Receptor (GR) (AID 2282978; active means hit-call score of the fitted dose curve at least 0.9, where 1 is the maximum;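 further: activators score as hits since higher reporter transcript over DMSO is fitted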). The settings on record: HepG2 Attagene TRANS GR reporter, mRNA transcription. Summed up: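 HepG2 transient transfection, multiple reporter units, GAL4-UAS under NR-GAL4 chimera control. 24 h treatment. Reporter mRNA by RT-PCR/CE fluorescence, DMSO as negative control.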
Chain of Glucocorticoid receptor (Homo sapiens) (P04150 whole entry, looked up, the tested form may be a part): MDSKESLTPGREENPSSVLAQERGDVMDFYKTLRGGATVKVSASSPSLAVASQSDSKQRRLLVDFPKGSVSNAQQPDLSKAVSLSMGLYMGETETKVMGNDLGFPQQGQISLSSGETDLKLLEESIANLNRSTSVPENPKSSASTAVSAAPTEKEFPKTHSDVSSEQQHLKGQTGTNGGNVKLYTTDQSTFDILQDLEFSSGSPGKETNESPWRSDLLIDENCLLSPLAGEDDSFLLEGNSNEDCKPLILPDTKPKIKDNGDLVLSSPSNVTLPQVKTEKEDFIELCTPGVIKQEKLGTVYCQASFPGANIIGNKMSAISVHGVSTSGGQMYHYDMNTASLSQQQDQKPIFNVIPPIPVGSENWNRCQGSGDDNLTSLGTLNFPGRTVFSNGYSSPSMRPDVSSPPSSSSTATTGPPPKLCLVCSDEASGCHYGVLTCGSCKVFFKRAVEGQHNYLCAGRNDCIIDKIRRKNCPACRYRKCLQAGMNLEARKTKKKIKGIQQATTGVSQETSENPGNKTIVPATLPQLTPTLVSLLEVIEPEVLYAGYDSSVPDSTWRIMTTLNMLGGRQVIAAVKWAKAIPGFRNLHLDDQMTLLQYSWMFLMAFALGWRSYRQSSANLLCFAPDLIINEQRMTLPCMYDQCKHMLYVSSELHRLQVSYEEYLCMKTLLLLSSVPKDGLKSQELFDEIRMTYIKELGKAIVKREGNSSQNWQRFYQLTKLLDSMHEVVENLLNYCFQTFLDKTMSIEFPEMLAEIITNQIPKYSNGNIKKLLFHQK

The target of experiment [15] is Oxysterols receptor LXR-beta (Homo sapiens) (UniProt P55055). The experiment is described as follows: ATG_LXRb_TRANS: Attagene TRANS-FACTORIAL HepG2 Assay for human Liver X Receptor beta (LXRb) (AID 2282981; active means hit-call score of the fitted dose curve at least 0.9, where 1 is the maximum). The settings on record: HepG2 Attagene TRANS GAL4-LXRb reporter, mRNA. The procedure, abridged:
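Cells: HepG2, transiently transfected with GAL4-UAS reporter units plus LXRb-Gal4 fusion. Treatment: 24 h. Detection: reporter mRNA by RT-PCR, 6-FAM labelling, HpaI digestion, capillary electrophoresis.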

A short description of experiment [16]: BSK_3C_TissueFactor: BioMAP Diversity Plus: 3C Assay for Tissue Factor Biomarker Activity (AID 2282997). Conditions: BioMAP 3C HUVEC, tissue factor biomarker readout; actives raise or lower the signal. The procedure, abridged: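 Human vascular primary cells (umbilical vein endothelium) received test chemical; Tissue Factor was determined by ELISA at 24 h, and both gain and loss of signal versus DMSO were fitted.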

Experiment [17] in a line: BSK_3C_uPAR: BioMAP Diversity Plus: 3C Assay for Urokinase-type plasminogen activator receptor (uPAR) Biomarker Activity (AID 2282998). The settings on record: BioMAP 3C HUVEC, uPAR biomarker ELISA; actives raise or lower the signal. The procedure, abridged:
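In this endothelial cell-based assay, human umbilical vein primary cells were treated with chemicals and harvested at 24 h. uPAR was quantified using ELISA, with gains or losses fitted relative to DMSO controls.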
On the technique in general: An ELISA detects its analyte on a solid surface through an enzyme-linked reagent.

The target of experiment [18] is Oxysterols receptor LXR-alpha (Homo sapiens) (UniProt Q13133). The experiment is described as follows: ATG_LXRa_TRANS: Attagene TRANS-FACTORIAL HepG2 Assay for human Liver X Receptor alpha (LXRa) (AID 2282980; active means hit-call score of the fitted dose curve at least 0.9, where 1 is the maximum). Conditions: HepG2 Attagene TRANS reporter, LXRa transactivation. The procedure, abridged:
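Read-out: reporter transcript levels by RT-PCR plus capillary electrophoresis, fluorescence intensity. Transiently transfected HepG2, exogenous NR-GAL4 chimera, GAL4-UAS reporters; 24 h compound exposure. Activity = increase over DMSO negative control.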

Experiment [19] can be described thus: BSK_3C_VCAM1: BioMAP Diversity Plus: 3C Assay for Vascular cell adhesion molecule 1 (VCAM1) Biomarker Activity (AID 2282999). Conditions: BioMAP 3C HUVEC, VCAM1 ELISA, cytokine-stimulated; actives raise or lower the signal. Summed up:
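Endothelial cells from human umbilical vein are treated with test chemical. At 24 h, VCAM-1 is measured by ELISA, and responses in either direction are fitted relative to DMSO.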

Chain of Myc proto-oncogene protein (Homo sapiens) (P01106 whole entry, looked up): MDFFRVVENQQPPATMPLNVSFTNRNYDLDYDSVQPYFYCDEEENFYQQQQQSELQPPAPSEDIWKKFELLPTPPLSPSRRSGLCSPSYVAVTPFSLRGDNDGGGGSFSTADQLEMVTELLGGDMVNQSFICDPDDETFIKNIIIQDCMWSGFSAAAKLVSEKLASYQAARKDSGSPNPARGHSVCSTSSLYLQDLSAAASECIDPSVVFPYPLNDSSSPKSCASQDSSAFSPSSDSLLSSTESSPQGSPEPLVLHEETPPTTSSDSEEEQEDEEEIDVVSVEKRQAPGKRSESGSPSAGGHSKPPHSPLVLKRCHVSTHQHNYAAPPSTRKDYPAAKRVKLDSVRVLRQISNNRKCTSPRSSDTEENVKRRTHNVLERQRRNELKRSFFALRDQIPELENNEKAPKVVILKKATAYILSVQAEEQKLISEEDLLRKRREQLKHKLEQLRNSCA
Chain of Transcriptional activator Myb (Homo sapiens) (P10242 whole entry, looked up): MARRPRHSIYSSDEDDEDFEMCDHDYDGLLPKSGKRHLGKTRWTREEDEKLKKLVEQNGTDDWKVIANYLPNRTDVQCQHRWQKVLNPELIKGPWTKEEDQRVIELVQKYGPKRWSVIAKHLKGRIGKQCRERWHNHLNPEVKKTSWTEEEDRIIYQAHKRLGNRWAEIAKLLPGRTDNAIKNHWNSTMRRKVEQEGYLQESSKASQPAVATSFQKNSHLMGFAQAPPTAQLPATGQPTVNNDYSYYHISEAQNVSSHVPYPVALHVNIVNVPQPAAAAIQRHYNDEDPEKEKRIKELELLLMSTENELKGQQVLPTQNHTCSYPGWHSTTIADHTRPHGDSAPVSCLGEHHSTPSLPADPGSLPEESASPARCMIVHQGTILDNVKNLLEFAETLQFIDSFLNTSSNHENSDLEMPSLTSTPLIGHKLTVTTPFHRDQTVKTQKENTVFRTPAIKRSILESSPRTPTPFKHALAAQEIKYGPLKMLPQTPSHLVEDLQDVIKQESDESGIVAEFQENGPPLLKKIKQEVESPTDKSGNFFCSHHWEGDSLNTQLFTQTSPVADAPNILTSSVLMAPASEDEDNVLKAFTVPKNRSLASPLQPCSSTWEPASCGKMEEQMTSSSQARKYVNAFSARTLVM
Chain of Nuclear receptor subfamily 4 group A member 2 (Homo sapiens) (P43354 whole entry, looked up): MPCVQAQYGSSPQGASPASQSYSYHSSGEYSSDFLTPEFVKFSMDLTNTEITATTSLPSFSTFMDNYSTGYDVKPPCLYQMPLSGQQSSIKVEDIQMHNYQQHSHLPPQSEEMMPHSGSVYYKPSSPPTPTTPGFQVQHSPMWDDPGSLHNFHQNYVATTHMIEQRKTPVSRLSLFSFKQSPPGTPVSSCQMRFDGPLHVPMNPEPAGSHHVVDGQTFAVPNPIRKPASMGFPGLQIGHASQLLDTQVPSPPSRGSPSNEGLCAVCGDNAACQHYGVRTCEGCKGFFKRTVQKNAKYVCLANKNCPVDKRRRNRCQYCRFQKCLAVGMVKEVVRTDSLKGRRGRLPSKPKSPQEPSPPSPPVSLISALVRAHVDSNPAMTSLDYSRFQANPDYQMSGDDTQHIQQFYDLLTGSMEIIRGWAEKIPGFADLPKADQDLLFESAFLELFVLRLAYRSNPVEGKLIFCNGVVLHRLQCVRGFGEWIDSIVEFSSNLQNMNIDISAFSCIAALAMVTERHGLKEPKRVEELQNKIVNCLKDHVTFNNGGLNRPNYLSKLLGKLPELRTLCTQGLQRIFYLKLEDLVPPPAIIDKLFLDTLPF
Chain of Nuclear respiratory factor 1 (Homo sapiens) (Q16656 whole entry, looked up): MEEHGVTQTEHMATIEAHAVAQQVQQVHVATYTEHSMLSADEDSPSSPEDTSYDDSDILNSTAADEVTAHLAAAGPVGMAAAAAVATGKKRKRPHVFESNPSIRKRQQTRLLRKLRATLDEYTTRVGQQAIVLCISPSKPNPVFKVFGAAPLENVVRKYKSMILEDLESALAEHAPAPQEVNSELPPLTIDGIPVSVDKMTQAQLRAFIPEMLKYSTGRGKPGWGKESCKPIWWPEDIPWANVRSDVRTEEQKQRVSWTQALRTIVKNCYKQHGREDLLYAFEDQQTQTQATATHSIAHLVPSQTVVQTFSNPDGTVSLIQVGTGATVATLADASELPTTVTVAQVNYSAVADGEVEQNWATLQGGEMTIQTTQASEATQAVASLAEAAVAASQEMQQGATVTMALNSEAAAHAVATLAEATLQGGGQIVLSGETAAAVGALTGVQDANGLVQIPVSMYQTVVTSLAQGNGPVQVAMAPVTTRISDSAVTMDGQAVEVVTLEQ
Chain of Hepatocyte nuclear factor 4-alpha (Homo sapiens) (P41235 whole entry, looked up): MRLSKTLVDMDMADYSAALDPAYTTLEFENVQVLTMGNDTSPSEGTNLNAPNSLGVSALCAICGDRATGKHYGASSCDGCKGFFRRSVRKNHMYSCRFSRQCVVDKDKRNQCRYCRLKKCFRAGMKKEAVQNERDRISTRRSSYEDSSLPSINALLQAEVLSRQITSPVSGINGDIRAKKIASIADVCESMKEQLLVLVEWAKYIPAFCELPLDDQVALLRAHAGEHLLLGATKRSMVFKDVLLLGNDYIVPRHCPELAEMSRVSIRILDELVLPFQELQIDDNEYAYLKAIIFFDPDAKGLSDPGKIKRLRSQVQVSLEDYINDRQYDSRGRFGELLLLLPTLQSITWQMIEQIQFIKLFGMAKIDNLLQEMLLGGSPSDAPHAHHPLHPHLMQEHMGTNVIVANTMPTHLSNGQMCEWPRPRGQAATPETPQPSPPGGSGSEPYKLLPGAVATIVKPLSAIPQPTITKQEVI
Chain of Cellular tumor antigen p53 (Homo sapiens) (P04637 whole entry, looked up): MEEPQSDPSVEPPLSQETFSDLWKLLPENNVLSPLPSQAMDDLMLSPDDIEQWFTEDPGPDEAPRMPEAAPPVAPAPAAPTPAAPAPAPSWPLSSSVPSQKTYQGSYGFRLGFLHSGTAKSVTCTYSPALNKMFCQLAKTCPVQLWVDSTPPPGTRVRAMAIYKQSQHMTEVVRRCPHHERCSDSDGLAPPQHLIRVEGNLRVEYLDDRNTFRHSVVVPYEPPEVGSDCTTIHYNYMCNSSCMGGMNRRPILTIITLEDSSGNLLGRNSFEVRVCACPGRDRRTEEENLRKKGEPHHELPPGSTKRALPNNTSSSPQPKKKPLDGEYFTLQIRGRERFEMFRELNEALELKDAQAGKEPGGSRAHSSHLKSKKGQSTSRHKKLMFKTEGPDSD
Chain of Oxysterols receptor LXR-beta (Homo sapiens) (P55055 whole entry, looked up, the tested form may be a part): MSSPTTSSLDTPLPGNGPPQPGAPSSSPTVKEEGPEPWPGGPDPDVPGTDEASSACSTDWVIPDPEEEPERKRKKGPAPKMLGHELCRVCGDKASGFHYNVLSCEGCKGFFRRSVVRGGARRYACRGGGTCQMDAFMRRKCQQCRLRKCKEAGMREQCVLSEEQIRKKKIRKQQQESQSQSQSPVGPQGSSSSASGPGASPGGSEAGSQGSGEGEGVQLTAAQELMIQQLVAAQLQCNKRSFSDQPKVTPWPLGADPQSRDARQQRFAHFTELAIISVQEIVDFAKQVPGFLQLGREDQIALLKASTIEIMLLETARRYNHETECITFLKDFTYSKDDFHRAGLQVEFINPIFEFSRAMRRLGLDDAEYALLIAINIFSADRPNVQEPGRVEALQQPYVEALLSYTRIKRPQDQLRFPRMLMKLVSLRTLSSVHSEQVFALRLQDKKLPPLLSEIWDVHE

In the case of `CCn1c2ccccc2c2ccccc21`, the outcome in [1], in experiment [2], in experiment [3], in experiment [4], in experiment [5] and in experiment [6] was inactive. For the same molecule, the molecule was called inactive in [8], in experiment [9] and in experiment [11]. Further, the results for the AC50 in [7] and in experiment [10] were 152 µM (active) and 157 µM (active), respectively.
As for `O=C(c1ccccc1)c1ccc(Cl)cc1`, the molecule was classed as inactive in experiment [12], in experiment [2], in experiment [3], in experiment [4], in experiment [5] and in experiment [6]. Also, the molecule was classed as inactive in experiment [7], in experiment [8], in experiment [9], in [13] and in [11]. Also, the AC50 in experiment [10] is 132 µM (active).
`OCCC(O)CO` (stereo not drawn): the molecule was called inactive in experiment [14], in experiment [5], in [6], in experiment [7], in [8] and in [9]. For the same molecule, the molecule was called inactive in [10] and in experiment [13].
`O=C(O)C(F)(F)C(F)(F)C(F)(F)C(=O)O`: the result in experiment [15], in experiment [1], in experiment [2], in [3], in [5] and in experiment [6] was inactive. Further, the result in experiment [7], in [8], in experiment [9], in experiment [10], in experiment [13] and in [16] was inactive. Moreover, in experiment [17], the outcome was inactive.
On to `OCC(F)(F)C(F)(F)C(F)(F)CO`, for which the result in experiment [14], in [2], in experiment [4], in experiment [5], in experiment [6] and in [7] was inactive. In addition, the outcome in experiment [8], in experiment [9], in [10], in [13], in experiment [16] and in experiment [17] was inactive.
For the molecule `CC1=CCC(=O)O1`, the result in experiment [12], in experiment [18], in experiment [15], in experiment [1], in [2] and in experiment [3] was inactive. For the same molecule, the call in [4], in [5], in [6], in [7], in experiment [8] and in experiment [9] was inactive. The molecule was called inactive in experiment [10] and in experiment [13].
For `NC(O)(C(F)(F)F)C(F)(F)F`, the molecule was called inactive in experiment [1], in experiment [2], in experiment [4], in experiment [5], in experiment [6] and in experiment [7]. The molecule was called inactive in experiment [8], in [9], in experiment [10], in experiment [11], in experiment [16] and in experiment [17]. In addition, the result in experiment [19] was inactive.
With `CC(C)Nc1ccc(NC(C)C)c2c1C(=O)c1ccccc1C2=O`, the molecule was classed as inactive in [14], in experiment [2], in [4], in experiment [5], in [6] and in experiment [7]. Also, the outcome in experiment [8], in experiment [9] and in [13] was inactive. In addition, the AC50 in experiment [10] is 2.85 µM (active).

Broadly, the AC50 is the concentration giving half of the maximal activity seen.
